Source: patent publication US20120264815, “REVERSIBLE PLATELET INHIBITION” (DUKE UNIVERSITY, published 2012)

Biological target: von Willebrand factor (VWF) (Homo sapiens, UniProt P04275 P04275:764-2813)
Assay: filter; binding decreased
Conditions: tags: Haematologic Technologies Inc. (factor VIII free); label: 5'-32P; ssRNA; 2'-F pyrimidines
Experimental: Dissociation constants (Kd) of each truncate were determined using double-filter nitrocellulose filter binding assays (Pergolizzi et al, Blood 108:862-869 (2006)). All binding studies were performed in binding buffer F (20 mM HEPES, pH 7.4, 150 mM NaCl, 2 mM CaCl₂, and 0.1% BSA) at 37° C. Human purified VWF (with factor VIII and factor VIII free) was purchased from Haematologic Technologies Inc. (Essex Junction, VT) and used in the double-filter nitrocellulose filter binding assay to determine the Kd of individual clones. Briefly, RNA was dephosphorylated using bacterial alkaline phosphatase (Gibco BRL, Gaithberg, Md.) and end-labeled at the 5′ end with T4 polynucleotide kinase (New England Biolabs, Beverly, Mass.) and [γ³²P] ATP (Amersham Pharmacia Biotech, Piscataway, N.J.). Direct binding was performed by incubating ³²P—RNA with VWF in physiological buffer+1 mg/ml BSA at 37° C. for 5 min. The fraction of the nucleic acid-protein complex which bound to the nitrocellulose membrane was quantified with a phosphoimager (Molecular Dynamics, Sunnyvale, Calif.).

| Sequence | binding signal |
| --- | --- |
| GGGAGGACGAUGCGGUGGACGAACUGCCCUCAGCUACUUUCAUGUUGCUGACGCACAGACAGC | 36 % Bmax |
| GGGAGGACGAUGCGGUGGACGAACUGCCCUCAGCUACUUUCAUGUUGCUGACGCACAGA | 22 % Bmax |
| GGGAGGACGAUGCGGUGGACGAACUGCCCUCAGCUACUUUCAUGUUGCUGACGCACAGACGACUCG | 28 % Bmax |
| GGGAGGACGAUGCGGUGGACGAACUGCCCUCAGCUACUUUCAUGUUGCUGACGCACAGACGACUCGCUG | 50 % Bmax |
| GGGAGGAACUGCCCUCAGCUACUUUCAUGUUGCUGACGCACAGACGACUCGCUG | 45 % Bmax |
| GGGAGGACGAACUGCCCUCAGCUACUUUCAUGUUGCUGACGCACAGACGACUCGCUG | 58 % Bmax |
| GGGAGGACGAUGCGGUGGACGAACUGCCCUCAGCUACUUUCAUGUUGCUGACGCACAGACGACUCGCUGAGG | 50 % Bmax |
